Key:
Format in all cases: functional
[1] = target: Solute carrier family 2, facilitated glucose transporter member 1 (Homo sapiens) (UniProt P11166); test: ST_JUDE_LEISH: Cytotoxicity at 2uM final concentration against transgenic Leishmania Mexicana promastigotes LmGLUT1 that are glucose transport deficient and complemented with the human glucose transporter GLUT1. Activity is measured by DNA content using SYBR green in vitro
[2] = target: Hexose transporter 1 (Plasmodium falciparum) (UniProt O97467); test: ST_JUDE_LEISH: Cytotoxicity at 2uM final concentration against transgenic Leishmania Mexicana promastigotes LmPfHT that are glucose transport deficient and complemented with the Plasmodium falciparum hexose transporter. Activity is measured by DNA content using SYBR green in vitro
[3] = target: Glucose transporter (Leishmania mexicana) (UniProt O61059); test: ST_JUDE_LEISH: Cytotoxicity at 2uM final concentration against transgenic Leishmania Mexicana promastigotes LmGT2 that are glucose transport deficient and complemented with the L. Mexicana glucose transporter 2. Activity is measured by DNA content using SYBR green in vitro

Solute carrier family 2, facilitated glucose transporter member 1 (Homo sapiens), sequence (P11166 whole entry): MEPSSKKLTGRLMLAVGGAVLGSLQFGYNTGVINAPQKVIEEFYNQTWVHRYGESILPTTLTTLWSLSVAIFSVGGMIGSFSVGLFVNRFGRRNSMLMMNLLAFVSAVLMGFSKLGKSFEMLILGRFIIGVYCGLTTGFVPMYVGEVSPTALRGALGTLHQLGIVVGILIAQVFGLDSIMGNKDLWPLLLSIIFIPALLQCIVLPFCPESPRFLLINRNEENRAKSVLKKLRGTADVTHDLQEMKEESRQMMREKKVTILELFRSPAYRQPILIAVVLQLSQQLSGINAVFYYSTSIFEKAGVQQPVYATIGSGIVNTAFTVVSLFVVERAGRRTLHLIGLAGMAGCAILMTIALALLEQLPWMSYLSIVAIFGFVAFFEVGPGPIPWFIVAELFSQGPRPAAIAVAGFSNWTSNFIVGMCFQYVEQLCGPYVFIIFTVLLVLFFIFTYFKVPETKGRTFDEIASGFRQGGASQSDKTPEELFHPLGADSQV

Q: How did the inhibition [1] turn out when OCCc1ccc(Nc2nccc(-c3nnc4ccccn34)n2)cc1 was run?
A: 6.85%

Q: What about the inhibition [2] of the same molecule?
A: 6.22%

Q: What about the inhibition [3] of the same molecule?
A: 6.32%

Q: O=C(COc1ccc(Cl)c(Cl)c1)NCCCCCN1CCCN(C(=O)Nc2cc(Cl)cc(Cl)c2)CC1 was tested. Which inhibition [1] did it give?
A: 5.88%

Q: And the inhibition [2]?
A: -0.58%

Q: And the inhibition [3]?
A: 6.4%

Q: For CC1(CCN2CCC(c3c[nH]c4cnccc34)CC2)CCCc2c(Br)cccc2C1=O (stereo unspecified), which inhibition [1] is on record?
A: 54.7%

Q: And the inhibition [2]?
A: 25.4%

Q: What about the inhibition [3] of the same molecule?
A: 95.5%

Q: What does the source list for c1ccc(COc2ccccc2COc2ccccc2-c2ccc3cccnc3n2)cc1?
A: inhibition [1]: 0.28%; inhibition [2]: -0.32%; inhibition [3]: 5.87%

Q: With OCC1CCN(Cc2ccc(-c3ccc(-c4nc5cc(F)ccc5[nH]4)cc3)cc2)CC1 as the molecule, how does the inhibition [1] read?
A: 6.63%

Q: And the inhibition [2]?
A: 4.55%

Q: And the inhibition [3]?
A: 4.78%

Q: With Cc1cccc(Nc2nccc(NCC(O)c3cccc(C(F)(F)F)c3)n2)c1 (stereo unspecified) as the molecule, how does the inhibition [1] read?
A: 7.67%

Q: And the inhibition [2]?
A: 7.59%

Q: And the inhibition [3]?
A: 2.59%

Q: How did the inhibition [1] turn out when CN(C)CCOc1cc(NC(=O)Nc2cccc3c(-c4ccncc4)cccc23)ccc1I was run?
A: 4.55%

Q: What about the inhibition [2] of the same molecule?
A: 3.67%

Q: And the inhibition [3]?
A: 4.12%

Q: What does the source list for Nc1nc(N)c2nc(C3CC=CCC3)c(N)nc2n1 (stereo unspecified)?
A: inhibition [1]: 2.95%; inhibition [2]: 3.81%; inhibition [3]: -0.04%

Q: How did the inhibition [1] turn out when O=S(=O)(Nc1cccc(CCN2CCC(N3CCCCC3)CC2)c1)c1ccc(Cl)cc1 was run?
A: 1.09%

Q: And the inhibition [2]?
A: 1.72%

Q: What about the inhibition [3] of the same molecule?
A: 0.8%

Q: Which results are given for Cc1cc(NCCCN2CCCC2=O)n2c(nc3ccccc32)c1C#N?
A: inhibition [1]: 0.96%; inhibition [2]: 3.33%; inhibition [3]: 2.22%

Q: Which results are given for CCc1ccc(N2C(N)=NC(N)=NC2(C)C)cc1?
A: inhibition [1]: 0.74%; inhibition [2]: 1.29%; inhibition [3]: 2.09%

Q: Which results are given for N#Cc1ccc(N2CCN(Cc3ccc(-c4ccc(-c5nc6cc(F)ccc6[nH]5)s4)cc3)CC2)nc1?
A: inhibition [1]: 6.42%; inhibition [2]: 5.07%; inhibition [3]: 4.78%

Q: With COc1cc2nc(-c3ccccc3)nc(N3CCN(CC(=O)N4CCCC4)CC3)c2cc1OC as the molecule, how does the inhibition [1] read?
A: 3.46%

Q: And the inhibition [2]?
A: 1.22%

Q: What about the inhibition [3] of the same molecule?
A: 4.86%

Q: How did the inhibition [1] turn out when O=C(/C=C/c1ccc(Cl)c(Cl)c1)NC1CCN(Cc2ccc(O)cc2)C1 (stereo unspecified) was run?
A: 1.46%

Q: And the inhibition [2]?
A: -0.06%

Q: And the inhibition [3]?
A: -0.76%

Q: What does the source list for COc1cccc(NC(=O)c2cc(C(=O)Nc3cccc(OC)c3)cc([N+](=O)[O-])c2)c1?
A: inhibition [1]: 2.37%; inhibition [2]: 3.98%; inhibition [3]: 1.08%

Q: For Cc1nc(C)c(-c2ccc(Oc3cccc(OC(F)(F)F)c3)cc2)c(O)c1Cl, which inhibition [1] is on record?
A: 2.22%

Q: What about the inhibition [2] of the same molecule?
A: 2.75%

Q: And the inhibition [3]?
A: 2.84%

Q: COc1ccc(NC(=O)/C=C/c2ccccc2Cl)cc1OCCN1CCC(O)(c2ccc(Cl)c(C(F)(F)F)c2)CC1 was tested. Which inhibition [1] did it give?
A: 11.2%

Q: What about the inhibition [2] of the same molecule?
A: 8.47%

Q: What about the inhibition [3] of the same molecule?
A: 7.73%
